Bioassay records as filed in PubChem BioAssay.
Pf growth 48h – Primary qHTS for delayed death inhibitors of the malarial parasite plastid, 48 hour incubation; Potency, µM (highest dose often 28.7 µM), without a hit: at the highest dose activity change, negative = inhibition, hits mostly inhibitors; 5.9% of 310,000 active; P. falciparum luciferase growth in erythrocytes, 48 h; note: potency is the fitted concentration of half-maximal effect
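Cell-based growth assay: transgenic P. falciparum expressing firefly luciferase, cultured in red cells within RPMI 1640 containing 0.5% w/v Albumax, 24 mM bicarbonate and gentamycin. A drop in luciferase activity indicates inhibition.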
HCV inh – qHTS Assay for Inhibitors of Hepatitis C Virus (HCV); Huh7.5.1 HCVcc-Cre infection, luciferase reporter, 44 h; 3.4% of 340,000 active; Potency, µM (doses to about 41.8 µM), without a hit: at the highest dose activity change, negative = inhibition, actives largely listed as inhibitors; note: potency is the fitted concentration of half-maximal effect
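A cell-based infection assay in which seeded cells (1,000 per well) receive test compound after 4 h, are inoculated with HCVcc-Cre at approximately 0.5 moi, and are incubated 44 h before luminescence detection.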
HCMV inh – qHTS Assay for inhibitors of the human cytomegalovirus (HCMV); HFF cells, HCMV-luciferase reporter, 72 h; active compounds read low; activity change, negative = inhibition, % at 57.5 µM; 4.5% of 410,000 active; AID 1259415, 2018; in the data active = activity change below about -60%; inconclusive = no clear call, values can overlap the other calls; inactive = above about -39%
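Two-dose cell screen: HFF monolayers treated with compounds and infected with luciferase-expressing HCMV at 1 PFU/cell, 72 h at 37C, then lysed for luciferase measurement.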
Pf growth 96h – Primary qHTS for delayed death inhibitors of the malarial parasite plastid, 96 hour incubation; P. falciparum luciferase reporter growth, 96 h; Potency, µM (top dose mostly 28.7 µM), inactives show at the highest dose activity change, negative = inhibition, hits mostly inhibitors; 6.9% of 320,000 active; note: potency is the fitted concentration of half-maximal effect
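Luminescence readout: decreased luciferase signal marks inhibited growth of reporter-expressing P. falciparum in infected red cells (2% hematocrit, 0.05% parasitemia final), exposed to compound two generations (96 h, 37 C, 5% CO2).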
* hit, by the source's call; i = inactive; ? = inconclusive; / = no result shown. This is a sample that favours compounds with a hit; in the whole collection about 13% have one here. Unless noted, calls come from the whole dose curve; as a rule, active = well fitted inhibition curve with a large enough effect; inconclusive = small, poorly fitted or top-dose-only effect, or another doubt; inactive = no such curve, though single readings can be large or run the other way. % is set by controls: 0 for no effect and ±100 for the full control effect.

SMILES	Pf growth 48h	HCV inh	HCMV inh	Pf growth 96h
O=C(COc1ccccc1)N1CCN(c2nnc(-c3ccccc3)c3ccccc23)CC1	?	?	?	10µM*
C#CCN1CC(=O)N(COC(=O)C2C(C=C(C)C)C2(C)C)C1=O (stereo not drawn)	/	/	-19	/
O=C1CC(Cc2ccccc2)C(=O)N1Cc1ccco1 (stereo not drawn)	?	19%	/	12µM*
CCNC(=S)N1CCN(S(=O)(=O)c2ccc(C)cc2)CC1	18%	0%	25	-12%
CCOc1ccc(Nc2cc(C)nc3nc(Cc4ccc(Cl)cc4)nn23)cc1	/	/	-21	/
COC(=O)c1ccc(NC(=O)CSc2nc(=O)n(Cc3ccco3)c3c2CCC3)cc1	/	/	-5	/
CC1CCN(C(=O)COC(=O)Cn2cnc3ccccc32)CC1	/	13%	-67*	/
CCOc1cc(C(=O)O/N=C(\N)c2ccccn2)cc(OCC)c1OCC	?	?	45	-17%
Cc1cc(/C=N/n2cnnc2)c(C)n1-c1ccc2c(c1)OCO2	11%	-9%	11	10µM*
CN1CCN(c2oc(/C=C/c3ccc(F)cc3)nc2C#N)CC1	/	/	-16	/
COc1cc(OC)cc(-c2c(C#Cc3ccsc3)c3cc(-c4ccccc4OC)ccc3n2C)c1	/	19%	-3	/
COc1ccc(NC(=O)CN(C)C(=O)c2cn(-c3ccccc3)nc2-c2ccc(F)cc2)cc1	12µM*	11µM*	11	?
CCc1ccc(NC(=O)CCc2c(C)nn(-c3ccc(N4CCCC4)nn3)c2C)cc1	/	/	3	/
CCOC(=O)c1c(Cc2cccc(Cl)c2)c[nH]c1C	-22%	5%	-62*	?
COc1ccc(CCN2CCCn3c2nc2c3c(=O)n(Cc3ccccc3F)c(=O)n2C)cc1OC	2.3µM*	?	5	2.9µM*
CCCCc1c(Cc2ccccc2)ncn1CCc1ccccc1OC	/	/	-76*	/
CCc1ccc(C2C(C#N)=C(N)C(C#N)(C#N)C3=CCC(C(C)(C)C)CC32)cc1 (stereo not drawn)	13µM*	?	/	13µM*
COc1cc(OC)cc(N(C(=O)CNC(=O)c2cccs2)C(C(=O)NCC2CCCO2)c2ccccc2)c1 (stereo not drawn)	5.9µM*	-17%	-6	?
COc1ccc([C@H]2CC(=O)C[C@@H](CCn3cc(-c4nccn4C)nn3)O2)cc1	/	/	-5	/
O=C(Nc1cccc(O)c1)c1ccc2c(c1)C(=O)N(Cc1ccco1)C2=O	-6%	18%	4	9.3µM*
O=S(=O)(Cc1nnnn1-c1ccccc1)c1ccc(F)cc1	0%	10%	5	-9%
Cc1cccc(NC(=S)NCCC(C)C)c1	?	?	-30	12µM*
CCC(=O)N1CCc2cc(Br)cc(S(=O)(=O)CCC(=O)N3CCN(c4cc(C)ccc4C)CC3)c21	/	/	10	/
COc1ccccc1CN(Cc1ccco1)c1cnc(S(C)(=O)=O)nc1C(=O)Nc1ccccc1Cl	/	/	4	/
C=CCn1c(SCC(=O)Nc2ccccc2)nnc1-c1cccc(S(=O)(=O)N2CCOCC2)c1	/	-18%	33	27%
SMILES	Pf growth 48h	HCV inh	HCMV inh	Pf growth 96h
CCOc1ccccc1NC(=O)CSC1=NN2CCCC(=O)N=C2S1	-29%	-25%	-80*	34%
CCOc1ccc(C(=O)c2cn(CC(=O)Nc3ccc(F)cc3)c3cc4c(cc3c2=O)OCCO4)cc1	/	/	-1	/
O=C(NC1CCCc2ccccc21)C1CCC(CNc2c(N3CCOCC3)c(=O)c2=O)CC1 (stereo not drawn)	20%	18%	23	10µM*
NCCCCCNC(=O)c1[nH]cnc1C(=O)N[C@@H](Cc1ccccc1)C(=O)OCc1ccccc1	/	32%	18	/
Cc1ccc2c(=O)cc(C(=O)N(Cc3ccc(N(C)C)cc3)C3CCS(=O)(=O)C3)oc2c1 (stereo not drawn)	/	/	-21	/
CCOc1ccc(CNC(=O)C2CCCN(c3nc4c(C)cc(C)cc4s3)C2)cc1 (stereo not drawn)	/	/	38	/
CCCCC(c1nnnn1CS(=O)(=O)c1ccc(C)cc1)N1CCN(C)CC1 (stereo not drawn)	?	-6%	-20	-4%
Cc1cc2cc3c(cc2nc1SCC(=O)N1CCCC1)OCCO3	-7%	-27%	-61*	?
CCN(CC)c1ccc(NC(=O)CSc2nc3ccccc3c(=O)n2-c2cc(S(=O)(=O)N(C)C)ccc2C)cc1	8.3µM*	?	-25	?
O=C1c2oc3ccccc3c(=O)c2C(c2cccc(Br)c2)N1Cc1ccco1 (stereo not drawn)	4%	3%	-16	0.37µM*
NNC(=O)CNC(c1ccccc1)c1cc(Br)ccc1NC(=O)CCN1CCOCC1 (stereo not drawn)	12µM*	?	-15	9.3µM*
CCOc1ccccc1NC(=O)CN1C(=O)COc2ccc(S(=O)(=O)N3CCCCC3)cc21	/	/	-15	/
Cc1c(NC(=O)c2nn(CC(C)C)c(=O)c3ccccc23)c(=O)n(-c2ccccc2)n1C	-12%	1%	-13	?
CCOc1c(Cl)cc(C(=O)N(Cc2ccc(N(C)C)cc2)Cc2ccco2)cc1Cl	/	/	-32	/
COC(=O)c1cccc(NC(=O)NC(=O)c2ccccc2Cl)c1	344%	-9%	-22	i
C=C(NC(=O)C(=C)NC(=O)c1csc(C2=NC3c4csc(n4)C4NC(=O)c5csc(n5)C([C@@](C)(O)C(C)O)NC(=O)C5CSC(=N5)/C(=C\C)NC(=O)C(C(C)O)NC(=O)c5csc(n5)[C@]3(CC2)NC(=O)C(C)NC(=O)C(=C)NC(=O)C(C)NC(=O)C(C(C)CC)NC2C=Cc3c(C(C)O)cc(nc3C2O)C(=O)OC4C)n1)C(N)=O (stereo partly drawn)	0.83µM*	?	/	0.74µM*
CCOC(=O)c1c(C)[nH]c(CCC(=O)Nc2cc(Cl)ccc2OC)c1C	/	/	-13	/
C=CCNC(=O)c1onc(CSc2ccccc2)c1C(=O)NCC=C	/	-29%	-26	/
COCc1cc(C)nc2c1C(=O)NC(c1ccc(Br)cc1)N2Cc1ccccc1 (stereo not drawn)	/	/	-6	/
O=C(Nc1ccccc1-c1ccccc1)NC1CC2CCCC(C1)N2CCc1ccccc1 (stereo not drawn)	5.2µM*	?	-29	?
